Assay results published in paper PMC5540273 (PLoS ONE, 2017).

How the values were obtained:
Conditions in all cases: concentration: 1 μM, replicates: in singlicate; n = 1
[1] = tested on: T1, MST2
T1 construct: gene STK3

[2] = tested on: T2, MST3
T2 construct: gene STK24

[3] = tested on: MST4
[4] = tested on: MTOR
[5] = tested on: MUSK
[6] = tested on: MYLK2
[7] = tested on: MYLK4
[8] = tested on: MYLK
[9] = tested on: MYO3A
[10] = tested on: MYO3B
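Further: KINOMEscan kinase panel screen.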

Structure (SMILES)	%Inh [1] [%]	%Inh [2] [%]	%Inh [3] [%]	%Inh [4] [%]	%Inh [5] [%]	%Inh [6] [%]	%Inh [7] [%]	%Inh [8] [%]	%Inh [9] [%]	%Inh [10] [%]
C[C@@H]1CCCCN1c1cc(-c2ccc3c(N)n[nH]c3c2)nc(N)n1 [GSK2258759]	0	7	0	2	5	0	0	5	30	0
CCCc1ccc(S(=O)(=O)NC2CCN(c3ccnc(Nc4ccc(F)cc4)n3)C2)cc1 (centres unmarked) [GSK1379715]	0	0	0	0	8	0	0	0	11	0
Cc1c(O)cccc1Nc1ccnc2ccc(C(F)(F)F)cc12.Cl [GW466413]	0	0	0	0	0	0	0	0	0	0
NC(=O)c1nnc2ccccc2c1N	65	0	15	10	10	0	78	37	9	5
O=S(=O)(c1ccc(-c2ccnc3[nH]ccc23)cc1)N1CCCC1 [GSK846226]	4	14	0	12	0	3	62	22	10	0
O=C(Nc1n[nH]c2cc(-c3cccc(F)c3F)ccc12)C1CC1 [SB-733894]	31	0	8	0	0	90.2	0	8	2	0
O=C(Nc1n[nH]c2nc(-c3nccs3)c(Br)cc12)C1CC1 [SB-742251]	0	0	0	16	0	93.4	23	7	0	0
Cl.Oc1ccc(-c2nc(-c3ccccc3)[nH]c2-c2ccncc2)cc1 [SB-428218]	0	0	0	32	0	0	17	22	46	0
Cl.O=C(Nc1cccc(-c2nn3ncccc3c2-c2ccnc(Nc3cccnc3)n2)c1)c1c(F)cccc1F [GSK312879]	19	0	0	15	23	13	1	2	0	0
Cn1cncc1-c1ccc2ncnc(Nc3ccc(OCc4ccccc4)cc3)c2c1 [GW320571]	0	0	0	30	21	20	0	6	0	0
Cc1cccc(-c2nc(Nc3ccncc3)c3ccccc3n2)n1 [GW855857]	0	3	0	50	17	7	7	12	0	17
Cc1cccc(-c2nc(Nc3ccc4[nH]ncc4c3)c3ccccc3n2)n1 [GW857175]	0	10	27	0	0	7	32	32	0	0
CC(C)(C)c1ccc(C(=O)Nc2cn3cc(-c4cccnc4)ccc3n2)cc1	42	38	0	11	17	53	11	28	8	22
Cc1c(Cn2ccn3c(=O)cc(N4CCOCC4)nc23)cccc1C(F)(F)F [GSK2289044]	0	0	0	15	17	0	0	16	12	2
COc1ccccc1-c1ccc2c(NC(=O)C3CC3)n[nH]c2n1 [SB-711239]	0	0	0	30	0	23	0	12	0	0
Cc1nnc(-c2ccc3occ(-c4ccc(S(C)=O)cc4)c3c2)[nH]1 (centres unmarked)	0	11	0	10	16	4	7	11	0	2

Structure (SMILES)	%Inh [1] [%]	%Inh [2] [%]	%Inh [3] [%]	%Inh [4] [%]	%Inh [5] [%]	%Inh [6] [%]	%Inh [7] [%]	%Inh [8] [%]	%Inh [9] [%]	%Inh [10] [%]
CCn1c(-c2ccccn2)nc2cnccc21 [SB-736398]	0	0	0	0	5	3	2	0	18	0
Cc1cccc(-c2cc(Nc3ccncc3)c3ccccc3n2)n1 [GSK223675]	6	5	0	7	1	0	0	15	17	0
Nc1nc(-c2nccs2)c(-c2ccnc3ccccc23)s1 [GW693542]	75	0	0	15	15	11	0	11	3	0
O=C1NC(=O)C(N2CCc3ccccc32)=C1c1ccccc1Cl [SB-373598]	0	0	8	15	2	22	0	8	14	9
CC(=O)Nc1nc2cnc(Nc3cc(NC(=O)c4cccc(CCC#N)c4)ccc3C)nc2s1	27	3	0	0	0	0	6	27	13	0
CN1C(=O)C(Nc2ccc(Cl)c(C(=O)O)c2)=C(c2ccc(Cl)cc2)C1=O [SB-404290]	0	0	33	0	13	0	5	12	11	31
COc1cc2nccc(Nc3ccc(NC(=O)c4ccc(C)cc4)c(O)c3)c2cc1OC.Cl [GW440132]	0	0	0	4	13	4	0	11	10	0
O=C(Nc1ccc2c(c1)OCO2)NC1CCN(c2ccnc(Nc3ccc(F)cc3)n2)C1 (centres unmarked) [GSK1379724]	0	0	0	5	2	1	0	0	24	0
O=C(O)COc1ncnc2cc(-c3ccc4[nH]ncc4c3)sc12	40	24	0	14	9	31	22	7	0	0
O=c1cc(N2CCOCC2)nc2n(Cc3cccc(Cl)c3Cl)ccn12 [GSK2286295]	0	0	0	17	8	2	0	25	0	8
Fc1cc(Cl)ccc1Nc1ccnc2cc(-c3ccc(CN4CCCCC4)o3)ccc12 [GW560116]	0	15	0	0	0	27	5	11	31	0
CC1=C(C(=O)Nc2cc3cn[nH]c3cc2F)C(c2ccc(C(F)(F)F)cc2)CC(=O)N1 (centres unmarked) [GSK429286]	0	0	0	13	6	0	0	13	0	0
Cl.NC(=O)c1cccc(Nc2nccc(Nc3ccc(Oc4cccc(Cl)c4)c(Cl)c3)n2)c1 [GW659008]	0	10	0	0	13	21	14	3	6	3
Cc1ccc(-c2cc(-c3c[nH]nc3-c3ccccn3)ccn2)cc1 [GW684088]	3	25	0	22	0	39	13	18	46	5
Cc1cccc(-c2nc(C)cc(Nc3ccncc3)n2)n1 [GSK257997]	0	0	0	13	0	16	9	5	6	0
COc1ccc(Nc2nccc(-c3cccc(NC(=O)c4cc5cc(F)ccc5[nH]4)c3)n2)cc1 [GSK1229782]	24	15	0	21	6	19	11	31	60	0
